Data on 16 molecules can be found in PubChem BioAssay (NCI).

Common to all, as to experiment: NCI-60 one-dose screen, 48 h (100 = growth as untreated, 0 = no growth, -100 = all killed)
Conditions in all cases: 10 µM unless noted

For assay [1], the system named is T-47D breast.
Assay [2] has as its system BT-549 breast.
The subject of assay [3] is MDA-MB-435 melanoma.
Assay [4] has as its system SW-620 colon.
Assay [5] has as its system MCF7 breast.
The test system of assay [6] is HCT-116 colon.
For assay [7], the system named is HCC-2998 colon.
Assay [8] concerns KM12 colon.

The panel holds about 83,000 compounds, 20% with a hit somewhere; the sample as a whole holds those more often.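 Activity criterion: percent growth below 10, measured after cells in 96-well plates were exposed to a single compound concentration for 48 hours.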 Values without a mark were called inactive. Activity calls are given as the source filed them.

Take `CC1(C)CC(=O)C2=C(C1)Oc1nc(N)c(C#N)c(N)c1C2c1ccc(F)cc1` (stereo not drawn): the growth is 116% in assay [1]; 100% in assay [2]; 112% in assay [3]; 101% in assay [4]; 109% in assay [5]; 109% in assay [6]. The growth in assay [7] is 132%; in assay [8] it was 109%.
Regarding `O=C1C(=O)c2ccccc2C(O)=C1CCCc1ccc(C2CCCC2)cc1`, the growth in assay [1] is 59.8%; in assay [2], 40.3%; in assay [3], 42%; in assay [4], 24.3%; in assay [5], 33.3%; in assay [6], 16.6%. Moreover, the growth in assay [7] was 36.7%; in assay [8] it was 27.6%.
With `O=C(O)COc1ccc([N+](=O)[O-])cc1Cl`, the growth is 86.1% in assay [1]; 107% in assay [2]; 107% in assay [3]; 108% in assay [4]; 102% in assay [5]; 105% in assay [6]. Moreover, the growth was 113% in assay [7] and 103% in assay [8].
For the molecule `CC(=N\N=C(N)N)/C(=N/N=C(N)N)c1ccccc1`, the growth in assay [1] is 60.8%; in assay [2] it was 88%; in assay [3] it was 103%; in assay [4] it was 86.3%; in assay [5], 18.9%; in assay [6], 80.4%. For the same molecule, the results for the growth in assay [7] and in assay [8] were 73.8% and 70.4%, respectively.
Turning to `O=c1oc2ccc3ccccc3c2cc1-c1ccnc2[nH]c(=S)[nH]c(=O)c12`, the growth is 103% in assay [1]; 101% in assay [2]; 106% in assay [3]; 105% in assay [4]; 96.8% in assay [5]; 93.9% in assay [6]. For the same molecule, the growth in assay [7] and in assay [8] was 101% throughout.
Regarding `COC(=O)/C=C1/CCCCC1(C)C(=O)OC` (stereo not drawn), the growth was 110% in assay [1]; 89.8% in assay [2]; 103% in assay [3]; 106% in assay [4]; 106% in assay [5]; 95.7% in assay [6]. The growth in assay [7] was 119%; in assay [8] it was 107%.
In the case of `Nc1nc2c(c3ncncc13)C(c1cccc(C(F)(F)F)c1)Cc1ncncc1-2` (stereo not drawn), the growth was 37.9% in assay [1]; 30.1% in assay [2]; -24.7% (active) in assay [3]; 28.9% in assay [4]; 19.2% in assay [5]; 18.5% in assay [6]. Besides, the growth in assay [7] was 64.3%; in assay [8] it was 28.9%.
`CNCCCNCCCCNCCCN1C(=O)c2ccc3c4c(ccc(c24)C1=O)C(=O)N(CCCNCc1ccccc1OC)C3=O`: the growth was 8.96% (active) in assay [1]; 57.8% in assay [2]; 1.07% (active) in assay [3]; 19.8% in assay [4]; 7.86% (active) in assay [5]; 11.1% in assay [6]. The figures for the growth in assay [7] and in assay [8] were 31.5% and 12%, respectively.
Regarding `CC(=O)/C(=C\c1c(-c2ccccc2)[nH]c2ccccc12)S(=O)(=O)c1ccccc1`, the growth in assay [1] was 13%; in assay [2], 16.9%; in assay [3], 5.41% (active); in assay [4], 12.1%; in assay [5], 10.1%; in assay [6] it was 9.03% (active). The growth in assay [7] was 4.79% (active); in assay [8], -10.1% (active).
In the case of `Cc1nn(-c2ccccc2)c(N)c1N=C1NC(=O)/C(=C/c2ccc(Cl)cc2)S1`, the growth in assay [1] is 74.4%; in assay [2], 75.8%; in assay [3] it was 66.9%; in assay [4] it was 82.2%; in assay [5], 70.9%; in assay [6] it was 83.6%. The growth was 121% in assay [7] and 78.3% in assay [8].
For the molecule `COc1ccc(-c2nc(SCC(C)C)nc(Nc3ccc([N+](=O)[O-])cc3)c2C#N)cc1`, the growth in assay [1] was 92.6%; in assay [2], 104%; in assay [3] it was 101%; in assay [4] it was 84.8%; in assay [5] it was 90.2%; in assay [6], 60.1%. For the same molecule, the values for the growth in assay [7] and in assay [8] were 107% and 99.9%, respectively.
`N/C(=N\O)c1ccncc1`: the growth in assay [1] is 102%; in assay [2], 98.3%; in assay [3] it was 100%; in assay [4] it was 105%; in assay [5] it was 97.2%; in assay [6] it was 102%. In addition, the growth in assay [7] was 95.8%; in assay [8], 102%.
Take `CC(=O)OC1CC2C3CCC4C[C@@H](NC(=O)C=C(C)C)CC[C@]4(C)C3CC[C@]2(C)[C@H]1C(C)N(C)C` (stereo partly drawn): the growth in assay [1] is -22.3% (active); in assay [2] it was 22.5%; in assay [3] it was -45.4% (active); in assay [4], -72.5% (active); in assay [5], 1.95% (active); in assay [6], -70.4% (active). Moreover, the growth is -51.9% (active) in assay [7] and 1.6% (active) in assay [8].
`CCCC(=O)Nc1ccccc1C(=O)O`: the growth was 117% in assay [1]; 113% in assay [2]; 101% in assay [3]; 105% in assay [4]; 90.7% in assay [5]; 103% in assay [6]. In addition, the growth in assay [7] is 97.9%; in assay [8], 90.5%.
Take `Br/C(=N\Nc1nn[nH]n1)c1ccccc1`: the growth was 101% in assay [1]; 99% in assay [2]; 111% in assay [3]; 102% in assay [4]; 95.3% in assay [5]; 104% in assay [6]. Moreover, the growth in assay [7] was 118%; in assay [8], 114%.
With `COc1cc(C(=O)Nc2ccc(N(C)C)cc2)cc(OC)c1OC`, the growth in assay [1] is 91.1%; in assay [2] it was 96.7%; in assay [3] it was 1.26% (active); in assay [4], 85.9%; in assay [5], 77.8%; in assay [6], 89%. The growth in assay [7] is 92.1%; in assay [8], 81%.
